According to paper PMC7819943, “Rice protein-binding microarrays: a tool to detect cis-acting elements near promoter regions in rice”:
Whole data set: some 39,000 sequences, median “fluorescence intensity (a.u.)” near 4,300, cut for the highest 2% near 39,000. The list comes from a sample in which the highest values are over-represented; it also holds similar and randomly drawn sequences.

Target: T1, OsSMF1 (Oryza sativa, UniProt Q6ZLB0 1-436)
T1 sequence: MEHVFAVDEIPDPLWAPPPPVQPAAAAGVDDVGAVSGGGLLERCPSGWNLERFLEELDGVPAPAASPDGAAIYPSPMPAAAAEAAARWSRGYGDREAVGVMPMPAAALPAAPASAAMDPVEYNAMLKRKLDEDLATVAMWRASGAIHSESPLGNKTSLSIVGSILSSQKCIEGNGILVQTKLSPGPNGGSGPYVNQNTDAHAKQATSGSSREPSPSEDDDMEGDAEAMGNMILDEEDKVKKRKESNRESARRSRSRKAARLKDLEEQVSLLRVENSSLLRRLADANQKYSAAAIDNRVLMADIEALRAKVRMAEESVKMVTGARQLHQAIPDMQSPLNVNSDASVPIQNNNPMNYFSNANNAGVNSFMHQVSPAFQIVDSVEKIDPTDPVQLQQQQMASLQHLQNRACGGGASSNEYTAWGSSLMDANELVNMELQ
Experiment: protein-binding microarray (RPBM); PBS, 2% BSA, 51.3 ng/ul salmon testes DNA, 50 uM zinc acetate, 200 nM TF, 25 C, 1 h; high values mean tight binding
Conditions: protein: recombinant; tags: N-terminal polyhistidine and DsRed monomer fusion (pET32a); chain copies: 2; label: CyDye5-dUTP incorporated in the synthesized complementary strand; 3' TTTTT single-stranded linker to array surface; dsDNA, one strand shown
How it was run: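 Polyhistidine-tagged DsRed fusions of transcription factors, joined at the N-terminus, were expressed in E. coli BL21-CodonPlus and isolated on Ni–NTA. They were incubated at 200 nM for 1 h at 25 °C on a custom Agilent array, double-stranded and BSA-blocked, in PBS with 2% BSA, salmon testes DNA and 50 µM zinc acetate. The binding signal is per-feature fluorescence intensity (arbitrary units) read on an Axon 4000B scanner after washing.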

With “AATGTCCCATCTTTCGTGTGTAAGGCACGTTAGTCTCAGGCGGAGTCACCTAGTGCAG” as the sequence, how does the binding signal read?
The binding signal was 4290 fluorescence intensity (a.u.).

With “GGTGGCGGCGCGGGCCGGGCGGCGGCGGCGGCGGCGGCTCCGGAGTCACCTAGTGCAG” as the sequence, how does the binding signal read?
Its binding signal is 40400 fluorescence intensity (a.u.).

“GGGCCCCTCCCAAATCTCCCATGGTTCCATCCATCCCCATCGGAGTCACCTAGTGCAG” was tested. Which binding signal did it give?
Its binding signal is 3890 fluorescence intensity (a.u.).

Which binding signal does the source give for “TAGTTGTGACACGTAGAAGTTGAATTTTAACTTTTATGTTCGGAGTCACCTAGTGCAG” here?
Its binding signal is 4370 fluorescence intensity (a.u.).

Which binding signal does the source give for “TGGGCCCACCCCTCCACTCGCCCTCCTCTTCCCGCCACGTCGGAGTCACCTAGTGCAG” here?
Its binding signal is 6190 fluorescence intensity (a.u.).

For “GGTGTGAGTGTGATGTTGCTCGTGTAATGATGCGTGTGCGCGGAGTCACCTAGTGCAG”, which binding signal is on record?
Its binding signal is 5000 fluorescence intensity (a.u.).

With “AATCAACAAATAACTAATATTCTTACATCAGCTACTATAACGGAGTCACCTAGTGCAG” as the sequence, how does the binding signal read?
The binding signal was 28600 fluorescence intensity (a.u.).

How did the binding signal turn out when “TCGGCATGGGCGGTGGCGCTGGCGCGTCCTCCGATCCCGTCGGAGTCACCTAGTGCAG” was run?
Its binding signal is 19900 fluorescence intensity (a.u.).

How did the binding signal turn out when “CGCTGGTGAAGTGGTGATGCGCCTAATCGTTTTCTTCGCGCGGAGTCACCTAGTGCAG” was run?
Its binding signal is 3260 fluorescence intensity (a.u.).

“GAGCGAGGCGAGGGTGGGGAGGCGGAGGAGGATGTCCAGGCGGAGTCACCTAGTGCAG” was tested. Which binding signal did it give?
The binding signal was 4580 fluorescence intensity (a.u.).

Which binding signal does the source give for “CATTCAACGCTCGCGTGCGTGCAGTGCCGTGTGTGGACCGCGGAGTCACCTAGTGCAG” here?
Its binding signal is 54900 fluorescence intensity (a.u.).

How did the binding signal turn out when “GTCCTAAAGTACTTATTGTGTCCGGTTTTGGTTAGTTAAGCGGAGTCACCTAGTGCAG” was run?
Its binding signal is 3210 fluorescence intensity (a.u.).

With “TGCTGACTATGATGCCACGTCAGCGAAACCACCCATATATCGGAGTCACCTAGTGCAG” as the sequence, how does the binding signal read?
Its binding signal is 23000 fluorescence intensity (a.u.).

Which binding signal does the source give for “AACTGCAGCAATATCACTCCCTCCAAATCAGCACATGCATCGGAGTCACCTAGTGCAG” here?
The binding signal was 3560 fluorescence intensity (a.u.).

Which binding signal does the source give for “TATGAACACATATGTAGCATACGCTTAAATAGACGAAGACCGGAGTCACCTAGTGCAG” here?
The binding signal was 40500 fluorescence intensity (a.u.).

How did the binding signal turn out when “CCCGAAGCGGATTCGCGCACGGAAACCCACAGTCGATTCTCGGAGTCACCTAGTGCAG” was run?
The binding signal was 3590 fluorescence intensity (a.u.).

For “CAGGGGCATTTCCGTAAACTCCCACGTGGCACAGATACGGCGGAGTCACCTAGTGCAG”, which binding signal is on record?
Its binding signal is 13200 fluorescence intensity (a.u.).

For “GCCTCGTTTGATTGGTCACATGCATGGAAAGAGACTCACACGGAGTCACCTAGTGCAG”, which binding signal is on record?
Its binding signal is 16700 fluorescence intensity (a.u.).

“CCTCCACCCTCACCGGCGCCACGCCGACGCCTCCGCCCTCCGGAGTCACCTAGTGCAG” was tested. Which binding signal did it give?
The binding signal was 5600 fluorescence intensity (a.u.).

Which binding signal does the source give for “TGCACCTAGGTGTACATGTCATTGTGTGTTTGTGGTTGGTCGGAGTCACCTAGTGCAG” here?
Its binding signal is 4630 fluorescence intensity (a.u.).

“TTTCTTTGGTTCAGCTGAACCATTATTTGTTGTTTTACTTCGGAGTCACCTAGTGCAG” was tested. Which binding signal did it give?
Its binding signal is 40700 fluorescence intensity (a.u.).

With “ATCTTTTCTAGTACCAGGATCTTGTGTTGGTGATAGAGAGCGGAGTCACCTAGTGCAG” as the sequence, how does the binding signal read?
The binding signal was 42500 fluorescence intensity (a.u.).

Which binding signal does the source give for “GCGGGGTTGGAGGAGGAGGAGGTGGTGGTGGTGGTGGTGGCGGAGTCACCTAGTGCAG” here?
The binding signal was 4860 fluorescence intensity (a.u.).

How did the binding signal turn out when “ACCAACAAGGTCGTCGCCGACGACGCCGACGCCGACGCCGCGGAGTCACCTAGTGCAG” was run?
Its binding signal is 27600 fluorescence intensity (a.u.).

For “TTTCAGTAGCGTCGGCTGCTCTATCTACTTGCATTGCCTGCGGAGTCACCTAGTGCAG”, which binding signal is on record?
Its binding signal is 41000 fluorescence intensity (a.u.).

“GAGATGTCTGAACAAACAGATGGACGTGTAATGTTGTGGACGGAGTCACCTAGTGCAG” was tested. Which binding signal did it give?
The binding signal was 3400 fluorescence intensity (a.u.).

Which binding signal does the source give for “CTCTGGCGATGTGGCGTCTGGTCAAATTCATTGTCTCTACCGGAGTCACCTAGTGCAG” here?
Its binding signal is 47900 fluorescence intensity (a.u.).

“CTCCGATGGAAGCCACGTCCTGTCCAATTCCCAAACTAACCGGAGTCACCTAGTGCAG” was tested. Which binding signal did it give?
Its binding signal is 4220 fluorescence intensity (a.u.).

Which binding signal does the source give for “AACATCATATATTGATGATTATTTGCTGCATAAGGAGATGCGGAGTCACCTAGTGCAG” here?
The binding signal was 4070 fluorescence intensity (a.u.).

Which binding signal does the source give for “TAACTTTGGAACAGGCTGATAAGGGTGGATCCTGCGGTTGCGGAGTCACCTAGTGCAG” here?
The binding signal was 3440 fluorescence intensity (a.u.).

“AGCGGTTTCGCTGACGTGGCGGTTAGGTGGCATTTGAATTCGGAGTCACCTAGTGCAG” was tested. Which binding signal did it give?
Its binding signal is 23800 fluorescence intensity (a.u.).

For “AAGTCCGATTCGTGAGTCACAGATGTTGACTCGCCGAAAACGGAGTCACCTAGTGCAG”, which binding signal is on record?
Its binding signal is 5350 fluorescence intensity (a.u.).

How did the binding signal turn out when “GCTTGCGCCAAAACCAAACATAGAGCAGCAATAGAGAGGACGGAGTCACCTAGTGCAG” was run?
The binding signal was 3610 fluorescence intensity (a.u.).

With “CTGTAGCAAATTAGAAGCAAAAGTGTTAGTTCAAATTGTGCGGAGTCACCTAGTGCAG” as the sequence, how does the binding signal read?
Its binding signal is 3320 fluorescence intensity (a.u.).

“TAAACACAATTCTCCCTAATTATTATTTCTGGATGATGAGCGGAGTCACCTAGTGCAG” was tested. Which binding signal did it give?
The binding signal was 41400 fluorescence intensity (a.u.).

How did the binding signal turn out when “TAGTTCTGAAGTCTGAAATCCTTGCGGTCCTTCACCGCCTCGGAGTCACCTAGTGCAG” was run?
The binding signal was 55000 fluorescence intensity (a.u.).

How did the binding signal turn out when “GGCATGGGTATGGGTCATCACTACCCATGCCCGCTTTGCCCGGAGTCACCTAGTGCAG” was run?
Its binding signal is 4410 fluorescence intensity (a.u.).

Which binding signal does the source give for “CTTAGCCGGCTATACGCGGCTACGTTGGCTGACTTGGTAGCGGAGTCACCTAGTGCAG” here?
Its binding signal is 4170 fluorescence intensity (a.u.).

With “CGACCGACCCTCGCCCGCCCACCGCCGTCACTCTCGTCTGCGGAGTCACCTAGTGCAG” as the sequence, how does the binding signal read?
Its binding signal is 3920 fluorescence intensity (a.u.).

Which binding signal does the source give for “GCTTCGTGGGCCTCTCACTTGAGTCACTGGCACTCCATTCCGGAGTCACCTAGTGCAG” here?
Its binding signal is 3570 fluorescence intensity (a.u.).

Which binding signal does the source give for “TGCTTCGCCAGTGAATCGCGTGGATATAAATGGGCCTCTCCGGAGTCACCTAGTGCAG” here?
Its binding signal is 3440 fluorescence intensity (a.u.).

How did the binding signal turn out when “CCCCTCCCCATCGTCAGCATCTTTCTTTCTCTTCCCATCCCGGAGTCACCTAGTGCAG” was run?
The binding signal was 6610 fluorescence intensity (a.u.).

With “GTGTGAAACTCATACAAATATAAAATTACTGAACTACCGTCGGAGTCACCTAGTGCAG” as the sequence, how does the binding signal read?
Its binding signal is 49600 fluorescence intensity (a.u.).

“CGATTTACTTCAAATTTTAGAGGATCAGATCCGACGAAATCGGAGTCACCTAGTGCAG” was tested. Which binding signal did it give?
The binding signal was 42900 fluorescence intensity (a.u.).

“ACACCCGTCCGTCCCGTCTCGTTCTGCGCCGTCTCGCCGGCGGAGTCACCTAGTGCAG” was tested. Which binding signal did it give?
The binding signal was 18700 fluorescence intensity (a.u.).

How did the binding signal turn out when “TTTATATAATAGTTACTTACTATACTATTAATACTTGATTCGGAGTCACCTAGTGCAG” was run?
The binding signal was 16600 fluorescence intensity (a.u.).
